An excerpt weighted towards active compounds, which were near 4.8% of everything screened.
DAX1 inh-1 = DAX1 (NR0B1) inhibitors on StAR promoter, primary screen, cell-based, luminescence, SF-1 (NR5A1), full-length DAX-1; HEK293T StAR-luciferase reporter, SF-1/DAX-1 repression relief; inhibition, % at 6.8 µM; 1.1% of 370,000 active; AID 652010, 2013;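 active means inhibition above the mean over all tested compounds plus 3 SD, cut at about 3.6% in these data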;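 further: 0% = DAX-1 cells with DMSO and 100% = cells lacking DAX-1 with DMSO; higher inhibition means more luminescence from relief of DAX-1 repression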
hgDAF12 agonist = H. glycines DAF-12 receptor agonists, primary screen, cell-based, luminescence, HEK293, GAL4 fusion, UAS-luciferase; AID 687014, 2013; HEK293 GAL4-hgDAF12 UAS-luciferase reporter, agonist luminescence; normalized to butyrate control; 1.8% of 370,000 active; activation, % at 6.8 µM;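 active means activation above a cutoff set at the mean of all screened compounds plus 3 SD, cut at about 10% in these data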;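 further: 0% = DMSO wells and 100% = sodium butyrate wells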
DAX1 inh-2 = DAX1 (NR0B1) inhibitors, primary screen, cell-based, HEK293, Gal4-DAX1, luciferase luminescence | Nuclear receptor subfamily 0 group B member 1 (Homo sapiens), P51843 | HEK293 Gal4-DAX1 luciferase reporter | inhibition, % at 6.75 µM | 0.99% of 340,000 active | AID 504766, 2011;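 active means inhibition above the mean over all tested compounds plus 3 SD, cut at about 4.2% in these data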;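 further: 0% = DAX1-transfected cells with DMSO and 100% = empty-vector control cells with DMSO; inhibition shows as a rise in luminescence from relieved DAX1 repression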
ssDAF-12 act = S. stercoralis DAF-12 nuclear receptor activators, primary screen, cell-based, luminescence, HEK293, GRIP1 co-expression, lit1-tk-luc | Nuclear hormone receptor DAF-12 (Strongyloides stercoralis) | activation, % at 6.8 µM | 1% of 370,000 active | HEK293 ssDAF-12/GRIP1 lit1-tk-luc reporter; % of 3 µM dafachronic acid response | AID 652126, 2013;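 active means activation above the mean over all tested compounds plus 3 SD, cut at about 0.9% in these data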;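 further: 0% = DMSO-only wells and 100% = 3 µM delta7-dafachronic acid wells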
SMARCA2 activ = SMARCA2 (BRM) function activators, primary screen, cell-based, luminescence, high throughput. MG213 cells, MMTV-luciferase reporter, dexamethasone, overnight. activation, % at 9.1 µM. 1% of 370,000 active; in the data active means activation above about 7.8%;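 further: 0% = vehicle wells and 100% = reference activator wells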
hcDAF12 agonist = H. contortus DAF-12 nuclear receptor activators, primary screen, cell-based, luminescence, HEK293, lit1-tk-luc reporter. HEK293 hcDAF-12 lit1-tk-luc reporter; 0% DMSO, 100% Δ7-dafachronic acid. activation, % at 6.8 µM. 1.4% of 370,000 active. AID 652067, 2013;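 active means activation above the mean of all tested compounds plus 3 SD, cut at about 5.5% in these data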;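 further: 100% = response to 3 µM Δ7-dafachronic acid high control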
hgDAF12 conf = H. glycines DAF-12 receptor agonists, confirmation, cell-based, luminescence, HEK293, GAL4-LBD fusion. AID 743050, 2013. activation, % at 6.8 µM. shares compounds with hgDAF12 agonist. HEK293 GAL4-hgDAF12 luciferase reporter, agonist mode; percent of butyrate response. 80% of 3,300 active;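 active means mean activation over triplicate wells above the hit cutoff derived from the earlier primary screen, cut at about 11% in these data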;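 further: 0% = DMSO low control and 100% = 2 mM sodium butyrate high control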
LXRb DAF12 ctr = LXR agonists, Gal4 luciferase reporter, confirmation, counter-screen for hgDAF-12 agonist project, cell-based, luminescence, HEK293, H. glycines campaign; shares compounds with hgDAF12 agonist; 24 h; activation, % at 6.8 µM; 3,300 tested, under 10 active;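 active means mean activation of the triplicate above a set limit carried over from the primary screen, none filed active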
Target sequence (P55055 whole entry, looked up, the tested form may be a part): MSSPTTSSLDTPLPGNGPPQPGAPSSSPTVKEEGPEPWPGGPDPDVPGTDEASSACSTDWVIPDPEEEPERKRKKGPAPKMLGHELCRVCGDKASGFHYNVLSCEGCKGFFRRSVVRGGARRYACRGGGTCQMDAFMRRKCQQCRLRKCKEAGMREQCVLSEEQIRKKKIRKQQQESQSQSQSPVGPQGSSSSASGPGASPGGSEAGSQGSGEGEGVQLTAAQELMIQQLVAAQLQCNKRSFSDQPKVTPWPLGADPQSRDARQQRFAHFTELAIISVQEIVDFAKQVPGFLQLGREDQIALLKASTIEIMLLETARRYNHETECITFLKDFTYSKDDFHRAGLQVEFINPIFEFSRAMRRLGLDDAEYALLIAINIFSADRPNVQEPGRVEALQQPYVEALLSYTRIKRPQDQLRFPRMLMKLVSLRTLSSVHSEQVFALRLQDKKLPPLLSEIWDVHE
Numbers without * were called inactive; x = no result shown.

SMILES	DAX1 inh-1	hgDAF12 agonist	DAX1 inh-2	ssDAF-12 act	SMARCA2 activ	hcDAF12 agonist	hgDAF12 conf	LXRb DAF12 ctr
Cc1cccc(NC(=O)CSc2nc3[nH]c(=O)cc(O)c3s2)c1	0	-1	1	-1	0	0	x	x
CC(C)COc1cccc(C(=O)Nc2ccc(S(=O)(=O)N3CCOCC3)cc2)c1	0	1	-1	-2	-3	-2	x	x
CCOC(=O)c1sc(Nc2nc3c(F)cccc3s2)cc1C	0	16*	0	0	-1	5	13*	0
O=C(Nc1ccc(N2CCCCC2)cc1)C(Cl)c1ccccc1 (stereo not given)	1	19*	3	0	4	5	9	0
CCOc1ccc(NC(=O)c2nn(C)cc2Br)cc1	2	7	2	0	5	1	x	x
Cc1cccc(Nc2nc3ccccc3s2)c1C	3	21*	1	1.3*	2	5	20*	1
CCCc1ccc(OCc2ccc(C(=O)O)o2)c(OC)c1	3	8	-2	0	6	4	x	x
O=C(Nc1ccc(O)cc1)c1c(O)c2c([nH]c1=O)CCCC2	3.7*	14*	1	1	3	5	13*	1
COc1cccc(C(=O)Nc2ccc3c(c2)OCO3)c1OC	1	14*	1	1	3	5.8*	14*	1
Cc1ccc(C)c(NC(=O)CSc2nccn2Cc2ccco2)c1	-1	5	1	-1	4	3	x	x
O=C(CSc1ccc(F)cc1)Nc1ccc(Br)cc1	0	16*	2	-1	3	1	12*	0
O=C(Cc1n[nH]c(=O)c2ccccc12)Nc1cccc(S(=O)(=O)N2CCCCCC2)c1	-3	-5	-1	-2	-2	-2	x	x
O=C(Nc1ccc(F)cc1)C1CC2CCC1C2 (stereo not given)	0	2	0	-1	3	-2	x	x
Cc1cc(Br)cn2c(CC(C)(C)C)c(-c3cccc(Cl)c3)nc12	0	-2	x	0	-4	1	x	x
Cc1ccc(Nc2nc(C)cs2)cc1	2	16*	1	0	5	4	14*	1
O=C(CSc1nc2ccccc2[nH]1)c1ccccc1F	1	16*	2	0	6	5.8*	12*	1
CCOC(=O)c1c(CN2CCN(Cc3ccccc3)CC2)n(C)c2cc(Br)c(OC)cc12	-1	2	0	0	-6	0	x	x
Cc1noc(C)c1COc1ccc(C(=O)N2CCC(C(N)=O)CC2)cc1	0	-2	0	-1	-1	-1	x	x
N=C1/C(=C/c2ccc(OCc3ccccc3F)cc2)C(=O)N=C2SC(CC(=O)N3CCOCC3)=NN12	0	15*	1	0	0	4	3	0
CC(C)(C)C(=O)NC(=S)Nc1cccc(C(=O)O)c1	4.3*	14*	1	-1	4	4	13*	0
CC(/C=C/c1ccc(OCc2ccccc2)cc1)=N\O	2	14*	1	-1	7	6.1*	13*	1
CCOC(=O)c1sc(NC(=O)c2cccs2)cc1C	0	15*	0	-1	-2	0	14*	1
O=C(N[C@@H](Cc1c[nH]c2ccccc12)C(=O)O)c1ccc(Cl)cc1	2	2	0	-1	-5	1	x	x
CC(C)(C)C(=O)N/C(N)=N/c1nc2ccccc2o1	2	13*	4.8*	1.5*	1	5	15*	1
CC1=C(C(=O)OCc2ccccc2)C(c2cccc([N+](=O)[O-])c2)NC(=O)N1C (stereo not given)	0	-2	-1	-2	-1	-2	x	x
SMILES	DAX1 inh-1	hgDAF12 agonist	DAX1 inh-2	ssDAF-12 act	SMARCA2 activ	hcDAF12 agonist	hgDAF12 conf	LXRb DAF12 ctr
CCOC(=O)c1ccc(NC(=O)C2CC3CCC2C3)cc1 (stereo not given)	3	14*	x	0	7.9*	6.5*	17*	1
COc1ccccc1/C=N\N=C(\N)c1ccccn1	3.9*	13*	0	1.1*	5	6.0*	14*	1
CCNC(=O)C1(C)CCCN(C(=O)c2nc(C)oc2C)C1 (stereo not given)	1	0	x	-1	-2	-1	x	x
O=C(CSc1nccn1-c1cccc(Cl)c1)NC1CCCC1	-2	0	-1	-1	0	-2	x	x
O=C(N=C1N=C2C=CC=CN2Cc2ccccc21)c1ccc(S(=O)(=O)N2CCOCC2)cc1	4.1*	16*	4	0	4	3	12*	0
O=C(NCc1ccncc1)[C@@H]1CCCN1C(=O)[C@H]1CCCN1	0	-1	x	-1	2	2	x	x
CCOc1ccccc1OCC(=O)Nc1cc(C)on1	0	1	1	-2	2	0	x	x
Clc1ccc(/C=N/N2CCCCC2)cc1	0	-1	0	-1	1	-1	x	x
O=C(Nc1ncc([N+](=O)[O-])s1)c1cccc([N+](=O)[O-])c1	1	14*	4.6*	0	4	5.9*	9	1
O=C(Nc1ccc(-c2nc3cccnc3s2)cc1)c1ccc(Cl)nc1	1	4	1	-1	0	0	x	x
Cc1nc(Nc2ncc(C(=O)Nc3c(C)cccc3Cl)s2)cc(N2CCN(CCO)CC2)n1	4.4*	15*	x	-2	8	-7	5	0
CC(C)(C)NC(=O)COc1ccc(S(=O)(=O)N2CCCC2)cc1	0	-3	-2	-2	2	0	x	x
Cc1ccc(-c2nc(Nc3cccc(C)c3)sc2CC(=O)O)cc1	4	17*	1	0	3	3	5	0
C/C(=N\NC(=O)c1cc(C)oc1C)c1ccc2c(c1)OCO2	0	0	0	-1	0	-3	x	x
CC1CCN(S(=O)(=O)c2cccc(C(=O)NC3CCS(=O)(=O)C3)c2)CC1 (stereo not given)	0	-1	-1	-2	-1	0	x	x
O=C(/C=C/c1ccccc1[N+](=O)[O-])Nc1ccccc1	4.0*	18*	6.7*	0	5	6	16*	1
COc1ccc(OCc2cc(C(=O)N3CCN(CC(=O)N(C)C)CC3)no2)c(Cl)c1	0	-1	1	-1	-2	0	x	x

Assay outcomes: PubChem, The Scripps Research Institute Molecular Screening Center
